# Compound activity (PubChem BioAssay)
# gsp antagonist = antagonizes gsp, the McCune-Albright syndrome mutation; 340,000 compounds, 0.4% hits; Potency, µM (highest dose often 76.9 µM), without a hit: at the top dose activity change, negative = inhibition, actives largely listed as inhibitors; gsp-mutant cells, cAMP HTRF, 30 min; AID 624288; calls by dose curve; cell line not stated here;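 also: intracellular cAMP measured with PDE inhibitor Ro 20-1724 present during compound exposure; potency is read from the fitted curve at half-maximal effect; % is scaled to controls: 0 for no effect and ±100 for the full control effect; nearly all actives have a fitted effect of over 65% in size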
#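 Cells in G418 medium, seeded 16-24 h, 37C; buffer exchange to DPBS + 1 mM CaCl2, 0.5 mM MgCl2, 0.05% BSA; cpds in DMSO + […] (300 uM stock), 30 min 37C; HTRF cAMP detection.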
# RXFP1 antag = antagonists of human relaxin receptor RXFP1 | Q9HBX9 | HEK293-RXFP1, relaxin-stimulated cAMP HTRF, 30 min; active compounds read low | activity change, negative = inhibition, % at 57.5 µM | 350,000 compounds, 0.59% hits | AID 1259400;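 active = activity change of -60% or lower, but not beyond a set lower limit; inconclusive = change between -60% and -40%, or beyond the set limit; inactive = change above -40%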; also: % is scaled to controls: 0 for no effect and ±100 for the full control effect
# Target sequence (Q9HBX9 whole entry, looked up): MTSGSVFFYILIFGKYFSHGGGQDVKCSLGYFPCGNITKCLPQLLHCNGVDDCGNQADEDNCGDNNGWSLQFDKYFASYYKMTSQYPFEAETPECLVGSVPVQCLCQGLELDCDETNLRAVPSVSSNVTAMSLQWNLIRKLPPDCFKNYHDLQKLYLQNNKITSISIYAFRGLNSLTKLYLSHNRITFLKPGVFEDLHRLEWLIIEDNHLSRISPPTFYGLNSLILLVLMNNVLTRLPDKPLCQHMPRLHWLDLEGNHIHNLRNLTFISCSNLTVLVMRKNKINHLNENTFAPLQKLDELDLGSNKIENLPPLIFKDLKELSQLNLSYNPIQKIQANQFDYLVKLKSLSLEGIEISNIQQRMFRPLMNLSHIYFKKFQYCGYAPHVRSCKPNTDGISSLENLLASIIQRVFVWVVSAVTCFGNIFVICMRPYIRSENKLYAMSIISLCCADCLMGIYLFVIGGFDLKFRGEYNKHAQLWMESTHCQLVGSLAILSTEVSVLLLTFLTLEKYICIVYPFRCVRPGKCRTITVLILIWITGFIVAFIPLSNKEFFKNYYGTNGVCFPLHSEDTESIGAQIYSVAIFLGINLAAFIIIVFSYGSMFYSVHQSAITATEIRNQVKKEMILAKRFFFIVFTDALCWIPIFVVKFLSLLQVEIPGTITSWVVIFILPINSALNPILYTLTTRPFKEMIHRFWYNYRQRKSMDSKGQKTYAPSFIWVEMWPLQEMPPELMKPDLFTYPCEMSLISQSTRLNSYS
# gsp ag = activates gsp, the McCune-Albright syndrome mutation; gsp mutant cells, cAMP HTRF, 30 min; Potency, µM (series often up to 76.9 µM), inactives show top-dose activation (cAMP increase), most hits filed as activators; 340,000 compounds, 0.13% hits; active = well fitted activation curve with a large enough effect; inconclusive = small, poorly fitted or top-dose-only effect, or another doubt; inactive = no such curve, though single readings can be large or run the other way; cell line not stated here;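 also: phosphodiesterase inhibitor Ro 20-1724 added with compounds to block cAMP breakdown; potency is read from the fitted curve at half-maximal effect; nearly all actives have a fitted effect of over 60% in size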
#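 Cells stably selected in G418 were plated at 2000/well, grown 16-24 hr, then given compounds in DMSO with the PDE inhibitor […] (300 uM solution added) for 30 min at 37C; cAMP was read by HTRF.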
# RXFP1 agonist = RXFP1 (human) receptor agonism; HEK293T-RXFP1 cAMP TR-FRET, 30 min; response scale: percent of porcine relaxin response, buffer zero; AID 2676; 370,000 compounds, 0.3% hits; Potency, µM (top dose mostly 57.5 µM), inactives show at the top dose activation, actives largely listed as activators; active = well fitted activation curve with a large enough effect; inconclusive = small, poorly fitted or top-dose-only effect; also: potency is read from the fitted curve at half-maximal effect; % is scaled to controls: 0 for no effect and ±100 for the full control effect; nearly all actives have a fitted effect of over 60% in size
#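 cAMP rise read by TR-FRET after 30 min, 37C compound exposure (up to 58 uM) in RXFP1-transfected HEK293 cells with Ro 20174 present. EC50 from Hill-equation fits, with 29 nM porcine relaxin as 100% and buffer as basal.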
# Numbers without * were called inactive; u = inconclusive; x = no result shown; [ ] = dose if it differs, or a comment. Compounds with a hit are over-represented: about 0.9% of the library has one in this group of screens.
SMILES,gsp antagonist,RXFP1 antag,gsp ag,RXFP1 agonist
O=C(COC(=O)c1n[nH]c2ccccc12)Nc1ccccc1,x,-18,-5%[15.4 µM],-2%
O=C1/C(=C/c2ccncc2)Oc2cc(OS(=O)(=O)c3ccccc3)ccc21,-9%,-82*,-1%,0%
O=C(Nc1cccnc1)c1ccc(COc2ccccc2Br)o1,-14%,14,-72%,3%
O=C(C1=C[C@@H](c2ccc(C(F)(F)F)cc2)C[C@@H](OCCCCO)O1)N1CCCCCCC1,11µM*,x,x,x
Cn1c(=O)oc2cc(S(=O)(=O)N3CCCC(C(=O)N4CCN(c5cccc(Cl)c5)CC4)C3)ccc21 (centres undefined),x,x,x,0%
Cc1ccc(C(=O)c2ccc([N+](=O)[O-])cc2)cc1,-8%,-8,-6%,1%
CCOc1ccc(C2/C(=C(\O)c3ccc4c(c3)OCCO4)C(=O)C(=O)N2CCN2CCOCC2)cc1OCC (centres undefined),6%,10,u,6%
CN(C)c1cc(NC(=O)CNC(C)(C)C)c(O)c2c1C[C@@H]1C[C@H]3[C@H](N(C)C)C(=O)C(C(N)=O)=C(O)[C@@]3(O)C(=O)C1=C2O,x,8,x,x
COc1cc(OC)cc(C(=O)N(Cc2ccco2)c2c(N)n(Cc3ccccc3)c(=O)[nH]c2=O)c1,5%,2,-34%,x
Cn1c(CCCOc2ccc(Cl)cc2Cl)nnc1SCC(=O)Nc1cccc(F)c1,-23%,-21,-2%[15.4 µM],3%
Cc1cc(C)c(S(=O)(=O)N2CCCOC2CNC(=O)C(=O)NCc2ccccn2)c(C)c1 (centres undefined),11µM*,-11,24%[15.4 µM],1%
COc1ccc(C(C[N+](=O)[O-])c2c(C)[nH]n(-c3ccccc3)c2=O)cc1 (centres undefined),9%,-13,-9%,1%
Nc1cc(=O)[nH]c(SC/C=C/c2ccccc2)n1,-7%,-1,-21%,0%
COCCNc1c2c(nc3c(-c4ccccc4)c(C)nn13)CCCC2,35µM*,-28,7%,-3%
N#C/C(=C\c1cccs1)C(=O)c1ccccc1Cl,-1%,-61*,-3%,0%
CC(C)c1ccc(NC(=O)CSc2ncc3c(n2)-c2ccccc2N(C)S3(=O)=O)cc1,x,-2,x,u
CCCCc1nc2cc(C(=O)NCc3nccn3CC)ccc2o1,-6%,5,-21%,-1%
CCOc1ccc(C(=O)C(CCC(CN(C)C)C(=O)c2ccc(OCC)cc2)CN(C)C)cc1 (centres undefined),-14%,u,u,1%
Cc1ccccc1C(=O)Nc1ccc(C(=O)N2CCCC(N(C)C)c3ccccc32)cc1 (centres undefined),x,1,x,x
COc1ccc(-c2nc3sc(CCNC(=O)C(=O)Nc4cc(F)ccc4F)c(C)n3n2)cc1,x,3,x,21%
O=C(Nc1ccc(OC(F)F)cc1)c1ncc(Cl)c(Cl)c1Cl,11µM*,-8,-9%[15.4 µM],1%
Cn1c(=O)cc(SCC(=O)NCCCN2CCOCC2)c2ccccc21,-2%,-1,22µM*,12%
CC[C@@]1(O)C(=O)OCc2c1cc1n(c2=O)Cc2c-1nc1ccccc1c2/C=N/OC(C)(C)C,x,-18,x,x
CC[n+]1c(/C=C/c2ccc(N(C)C)cc2)ccc2ccccc21,u,-91*,20%,3%
CC(C)(C)c1csc(NNC(=O)c2ccc(Br)cc2)n1,-14%,-61*,8%[15.4 µM],1%
SMILES,gsp antagonist,RXFP1 antag,gsp ag,RXFP1 agonist
COc1cccc(CNC(=O)c2ccc3c(c2)nc2n3CCOC2)c1,x,-17,x,2%
C[n+]1c2n(c3ccccc31)N=C(c1cc(C(C)(C)C)c(O)c(C(C)(C)C)c1)CS2,-3%,-85*,19%,0%
COc1ccccc1C(=O)Nc1ccc(C(=O)Nc2ccccc2C(=O)O)cc1,35µM*,-18,u,2%
Cc1cc(N2CCN(C(c3ccccc3)c3ccccc3)CC2)n2ncnc2n1,-11%,u,0%,3%
CC1(C)NC(=O)N(CC(=O)OCC(=O)c2ccc(Br)s2)C1=O,14%,15,10µM*,x
O=C(NC(=S)N1CCN(c2ccc(Cl)cc2[N+](=O)[O-])CC1)c1cccs1,u,-65*,32%,-1%
O=C(Cc1ccccc1)N/N=C/c1cc(Br)cc(Cl)c1O,-13%,-63*,12%[15.4 µM],10%
O=C(CSc1n[nH]c(=O)n1C1CC1)Nc1cc(Cl)ccc1Oc1ccccc1,35µM*,-6,-3%,0%
